From article PMC4336329 (PLoS ONE, 2015)
Out of some 310,000 compounds screened, about 14,000 (4.5%) showed an effect of 50% or more. The effect is printed as a negative number. For the sample, strong results were picked, then their nearest neighbours and some compounds at random.

Each compound was assayed against human ether-à-go-go-related gene (hERG) potassium channel (human, UniProt Q12809) (assay: primary screen, population patch clamp on CHO cells stably expressing hERG; higher = less effect of the substance).
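Also: peak tail current of the secondary pulse compared with the same well before compound.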

human ether-à-go-go-related gene (hERG) potassium channel, sequence (Q12809 whole entry, looked up): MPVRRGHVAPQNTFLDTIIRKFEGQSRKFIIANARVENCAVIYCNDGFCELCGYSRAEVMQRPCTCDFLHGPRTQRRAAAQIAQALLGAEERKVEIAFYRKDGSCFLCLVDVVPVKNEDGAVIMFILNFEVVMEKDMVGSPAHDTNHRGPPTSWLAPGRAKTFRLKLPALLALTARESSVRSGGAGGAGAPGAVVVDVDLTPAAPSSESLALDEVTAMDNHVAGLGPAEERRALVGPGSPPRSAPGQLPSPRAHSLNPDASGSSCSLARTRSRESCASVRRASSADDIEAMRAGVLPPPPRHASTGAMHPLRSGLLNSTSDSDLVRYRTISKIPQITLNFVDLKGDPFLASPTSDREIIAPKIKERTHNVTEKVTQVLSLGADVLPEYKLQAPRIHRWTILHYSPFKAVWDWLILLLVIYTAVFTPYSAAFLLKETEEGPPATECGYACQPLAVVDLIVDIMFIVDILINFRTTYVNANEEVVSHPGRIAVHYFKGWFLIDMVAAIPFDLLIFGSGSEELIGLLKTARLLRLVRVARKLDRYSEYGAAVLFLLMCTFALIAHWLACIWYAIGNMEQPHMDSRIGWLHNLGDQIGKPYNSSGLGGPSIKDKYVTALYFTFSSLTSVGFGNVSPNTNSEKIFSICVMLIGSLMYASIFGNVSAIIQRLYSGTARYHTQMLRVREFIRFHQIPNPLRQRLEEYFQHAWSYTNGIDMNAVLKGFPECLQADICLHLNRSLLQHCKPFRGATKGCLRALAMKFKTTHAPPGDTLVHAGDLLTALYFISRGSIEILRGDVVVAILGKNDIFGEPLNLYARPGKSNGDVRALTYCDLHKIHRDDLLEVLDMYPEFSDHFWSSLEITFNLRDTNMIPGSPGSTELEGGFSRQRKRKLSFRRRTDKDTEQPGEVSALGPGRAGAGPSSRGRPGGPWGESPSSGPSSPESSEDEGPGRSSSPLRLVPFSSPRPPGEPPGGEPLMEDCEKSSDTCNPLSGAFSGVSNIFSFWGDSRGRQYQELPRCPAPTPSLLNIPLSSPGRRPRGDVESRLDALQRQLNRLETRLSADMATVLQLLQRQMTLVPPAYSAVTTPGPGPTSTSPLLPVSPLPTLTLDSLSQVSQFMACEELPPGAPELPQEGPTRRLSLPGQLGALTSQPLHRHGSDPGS

SMILES | hERG current change (%, negative = inhibition) at 10uM [%]
CSc1ccccc1NC(=O)CN(C)CC(=O)Nc1ccc(Cl)cc1[N+](=O)[O-] | -31.6
c1ccc2c(c1)[nH]c1c(N3CCCC3)ncnc12 | -15.2
CCC(C)c1ccccc1NC(=O)C(C)N(C)Cc1cccc(OC)c1.O=C(O)C(=O)O (centres unmarked) | 11.8
CCOC(=O)CN(C(=O)COc1nc(-c2ccccc2)cc(C)c1C#N)c1ccc(F)cc1 | 1.18
COc1ccc(Nc2nc(N)nc(CN3CCc4ccccc4C3)n2)cc1 | -56.4
Cc1cc(N2CCOCC2)nc2ccc(NC(=S)NCCN(C)C)cc12 | 13.7
O=C1NC2(CCc3ccccc3C2)C(=O)N1CCOc1cccc(Cl)c1 (centres unmarked) | -51.1
C#CCNC(=O)[C@H](Cc1ccc(C(=O)c2ccccc2)cc1)NC(=O)OC(C)(C)C | 19.5
CCOc1ccc(NC(=S)N2CCCN(Cc3cc(C)ccc3C)C2)cc1 | -57.8
CCc1ccc(N(CC(=O)Nc2ccc(NC(C)=O)cc2)S(=O)(=O)c2ccccc2)cc1 | 10.5
COc1ccc(S(=O)(=O)Cc2ccc(C(=O)NCc3ccccc3)o2)cc1 | -14.3
C/C(CC(=O)Nc1ccc2c(c1)OCCO2)=N\NC(=O)Cc1ccccc1 | -9.4
CCOC(=O)c1oc2ccccc2c1NC(=O)COc1cccc(OC)c1 | 10.4
Cc1ccc(N2CC(C(=O)N3CCC(c4nc5ccccc5[nH]4)CC3)CC2=O)cc1C (centres unmarked) | -46.2
CCOC(=O)C1(Cc2cccc(F)c2)CCN(C(=O)C2CCOCC2)CC1 | -15
Cc1cccc(CC(=O)NCCS(=O)(=O)N2CCN(c3cccc(Cl)c3)CC2)c1 | -20.2
CNC(=O)c1cc2c(=O)n3cc(C)ccc3nc2n(C(C)C)c1=N | -77.1
O=C(c1cc(COc2ccc(-n3cncn3)cc2)on1)N1CCCC1 | -12
CN(O)/C=c1/ccc2c(n1)C(=O)C=CC=2 | -8.33
CCOC(=O)c1cccc(N2C(N)=NC(N)=NC2(C)C)c1.Cl | -1.9
COc1ccc(C(=O)CSc2nnc(-c3cccs3)n2-c2ccccc2)cc1 | 4.83

SMILES | hERG current change (%, negative = inhibition) at 10uM [%]
COc1cc(NC(=O)c2ccc(N)nc2)cc(C(=O)Nc2cccc(C(F)(F)F)c2)c1 | -5.66
O=C(CCN1CCN(c2ccc(Cl)cc2)CC1)Nc1ccccc1F | -34
OCC(O)CN(c1ccccc1)c1ccccc1 (centres unmarked) | 2.58
O=C(Oc1ccc(/C=N/Nc2ccccc2)cc1)c1ccccc1 | 15.4
N#CCCn1cc(C(=O)Nc2ccc(F)cc2)c(-c2ccccc2)n1 | -15.2
O=C(Nc1ccccc1Oc1cccnc1)C1CCCN(Cc2cccc(Cl)c2)C1 (centres unmarked) | -30.2
COc1cccc(C(=O)NC(C)c2cccc3ccccc23)c1OC (centres unmarked) | -10.4
O=C(C1CC=CCC1)N1CCC(CO)(Cc2ccc(Cl)cc2)CC1 (centres unmarked) | -7.77
O=C(CCC1CCCCC1)NCCN1C2=NC[C@H](Cc3ccc(O)cc3)N2C[C@H]1Cc1ccc(O)cc1 | -4.37
O=C(NCc1ccccc1)/C(=C/c1cccc([N+](=O)[O-])c1)NC(=O)c1ccco1 | -61.2
CCc1ccccc1N(CC(=O)NCc1ccco1)C(=O)CCC(=O)Nc1ccccn1 | -7.41
O=C(Nc1ccccc1)c1ccc(Br)c(S(=O)(=O)Nc2ccccn2)c1 | 14.5
Cc1ccc(Nc2nc(N)nc(CN3CCN(Cc4ccccc4)CC3)n2)cc1Cl | -76.4
Cc1ccc(C(CC(=O)NCCCN(C)C)c2ccc(OC(C)C)cc2)cc1 (centres unmarked) | -42.9
Cc1ccccc1NC(=O)NC1(C(=O)NCC2CCCO2)CCCCC1 (centres unmarked) | 17.5
CCCN1Cc2cccc(C(=O)NC(CC(=O)OCC)c3ccc(OCC)c(OC)c3)c2C1=O (centres unmarked) | -31.2
COCCN(CC1CCCN(C2Cc3ccccc3C2)C1)C(=O)CSC (centres unmarked) | -10.7
O=C1c2cccc3c(Nc4ccccc4Cl)c([N+](=O)[O-])cc(c23)C(=O)N1CCO | -22.8
OCC[C@H]1C[C@H](O)[C@@H](O)[C@@]2(CCc3ccccc3CO2)O1 | 7.83
COCC(=O)Nc1nnc(SCC(=O)N2C(C)CCCC2C)s1 (centres unmarked) | 15.2
Cc1cc2ncn(CC(O)COc3cccc(C(=O)O)c3)c2cc1C (centres unmarked) | -10.8

SMILES | hERG current change (%, negative = inhibition) at 10uM [%]
O=C(NC1CCN(C(=O)Nc2cccc(Cl)c2)CC1)C1CCCCC1 | 13.1
O=C(c1ccc(Cl)cc1)C1CCCN(Cc2ccc(Oc3ncccn3)cc2)C1 (centres unmarked) | -72.9
CC(C)(C)C1CCc2c(sc(NC(=O)c3cccs3)c2C(=O)N2CCCCC2)C1 (centres unmarked) | 7.32
O=C(Nc1ccc(Cl)c(Cl)c1)Nc1ccccn1 | 2.95
CCOC(=O)c1ccc[n+](CC(=O)Nc2ccccc2OC(F)F)c1.[Cl-] | 4.85
CC(C)(Oc1ccc(Cl)cc1)C(=O)NCCN1C(=O)S/C(=C/c2cccnc2)C1=O | -62.9
COc1ccc(-n2c(CN3CCOCC3)nc3ccc([N+](=O)[O-])cc3c2=O)c(OC)c1 | -3.17
N#CCCn1[nH]c(-c2ccccc2)cc1=O | 5.16
CCc1cc(=O)oc2cc(OCC(=O)N3C[C@H]4C[C@@H](C3)c3cccc(=O)n3C4)ccc12 | 8.87
CCC(Cc1ccccc1)NC(=O)CCc1ccccc1 (centres unmarked) | 13.5
CC1CCN(CCC(=O)N/N=C/c2ccc([N+](=O)[O-])cc2)CC1 | -70
CN(C)c1nc(Nc2ccccc2)nc(N(C)C)n1 | 8.3
Cc1ccccc1N1CC(C(=O)O)CC1=O (centres unmarked) | 14.1
O=[N+]([O-])c1ccc(N=NN(CCO)CCO)cc1 | -75.3
CCCC(O)(CCC)C(=O)NNc1ccccc1 | 12.4
O=C(NCCOc1ccccc1)C1CCC(=O)N(CCc2ccc(Cl)cc2)C1 (centres unmarked) | -88.2
O=CN1CCCN(Cc2nc(Cc3ccccc3F)no2)CC1 | 16.1
Cc1cccc(Cn2ccc(NC(=O)c3ccc4c(c3)OCO4)n2)c1 | -34.3
CCn1c(/C=C/N(C)c2ccccc2)[n+](CC)c2ccc(Cl)cc21.[I-] | -16
CC(=O)c1ccccc1NC(=O)C1C2CCC(O2)C1C(=O)O (centres unmarked) | 8.81
